From PubChem BioAssay (NCI)
The panel holds about 83,000 compounds, 20% with a hit somewhere; the sample as a whole holds those more often.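 Negative percent growth values reflect cell death: -40 means 40% of the cells present at the start died, and -100 means all died.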 Calls of active or inactive are those of the source. The calls were made as follows: active = growth percent below 10; inactive = the rest.

How the values were obtained:
Experiment in all cases: NCI-60 one-dose screen, 48 h (100 = growth as untreated, 0 = no growth, -100 = all killed)
Settings in all cases: 10 µM unless noted
SK-MEL-2 melanoma = test system: SK-MEL-2 melanoma
EKVX NSCLC = test system: EKVX NSCLC
SN12C renal = test system: SN12C renal
UO-31 renal = test system: UO-31 renal
TK-10 renal = test system: TK-10 renal
ACHN renal = test system: ACHN renal
CAKI-1 renal = test system: CAKI-1 renal
A498 renal = test system: A498 renal
CCRF-CEM leukemia = test system: CCRF-CEM leukemia
MOLT-4 leukemia = test system: MOLT-4 leukemia
SR leukemia = test system: SR leukemia
RPMI-8226 leukemia = test system: RPMI-8226 leukemia
OVCAR-8 ovarian = test system: OVCAR-8 ovarian
OVCAR-5 ovarian = test system: OVCAR-5 ovarian
OVCAR-4 ovarian = test system: OVCAR-4 ovarian
SK-OV-3 ovarian = test system: SK-OV-3 ovarian
IGROV1 ovarian = test system: IGROV1 ovarian
OVCAR-3 ovarian = test system: OVCAR-3 ovarian
HS 578T breast = test system: HS 578T breast
NCI/ADR-RES ovarian = test system: NCI/ADR-RES ovarian

Measured: growth

Cc1ccc2c(c1)CC(O)CC1C(=O)N(CCO)CC(=O)N21 (stereo unspecified)
inactive: SK-MEL-2 melanoma 86.2% | EKVX NSCLC 104% | SN12C renal 100% | UO-31 renal 95.8% | TK-10 renal 88.6% | ACHN renal 104% | CAKI-1 renal 92.6% | A498 renal 99.4% | CCRF-CEM leukemia 104% | MOLT-4 leukemia 92.2% | SR leukemia 87.3% | RPMI-8226 leukemia 98.8% | OVCAR-8 ovarian 101% | OVCAR-5 ovarian 101% | OVCAR-4 ovarian 113% | SK-OV-3 ovarian 103% | IGROV1 ovarian 112% | OVCAR-3 ovarian 115% | HS 578T breast 103% | NCI/ADR-RES ovarian 104%

CCOC(=O)c1c2c(n3ccc(NC(=O)CCN4CCCC4)cc13)C(=O)c1ncccc1C2=O
inactive: SK-MEL-2 melanoma 93.9% | UO-31 renal 16.9% | ACHN renal 13.6% | A498 renal 46.3% | SK-OV-3 ovarian 74.4% | NCI/ADR-RES ovarian 27.3%
active: EKVX NSCLC -49.2% | SN12C renal -63.5% | TK-10 renal -92.2% | CAKI-1 renal 9.9% | CCRF-CEM leukemia -36.4% | MOLT-4 leukemia -23% | SR leukemia -20.2% | RPMI-8226 leukemia -31.8% | OVCAR-8 ovarian -33.3% | OVCAR-5 ovarian -67.4% | OVCAR-4 ovarian -68.1% | IGROV1 ovarian -71.1% | OVCAR-3 ovarian -85.9% | HS 578T breast -43.9%

COC(=O)[C@@H](Cc1c[nH]c2ccccc12)NC(=O)[C@H](Cc1ccccc1)NCc1ccncc1
inactive: SK-MEL-2 melanoma 77.7% | EKVX NSCLC 103% | SN12C renal 100% | UO-31 renal 71.9% | TK-10 renal 98.1% | ACHN renal 109% | CAKI-1 renal 91.9% | A498 renal 100% | CCRF-CEM leukemia 90.3% | MOLT-4 leukemia 92.5% | SR leukemia 99.2% | RPMI-8226 leukemia 84.6% | OVCAR-8 ovarian 89.1% | OVCAR-5 ovarian 101% | OVCAR-4 ovarian 98.7% | SK-OV-3 ovarian 94% | IGROV1 ovarian 101% | OVCAR-3 ovarian 101% | HS 578T breast 99.3% | NCI/ADR-RES ovarian 99.9%

N=C(N)c1ccc(-c2ccc(-c3ccccc3)s2)nc1
inactive: SK-MEL-2 melanoma 104% | EKVX NSCLC 88.8% | SN12C renal 82.4% | UO-31 renal 79.9% | TK-10 renal 106% | ACHN renal 91.5% | CAKI-1 renal 73.6% | A498 renal 88.3% | CCRF-CEM leukemia 68.9% | MOLT-4 leukemia 57.3% | SR leukemia 12.5% | RPMI-8226 leukemia 48% | OVCAR-8 ovarian 91.9% | OVCAR-5 ovarian 92.9% | OVCAR-4 ovarian 107% | SK-OV-3 ovarian 88.6% | IGROV1 ovarian 82.3% | OVCAR-3 ovarian 95% | HS 578T breast 85% | NCI/ADR-RES ovarian 96.7%

Nc1ccc(N)c2c1C(=O)c1cccc([N+](=O)[O-])c1C2=O
active: CAKI-1 renal 5.03% | A498 renal -73.8% | SR leukemia -9.26%
inactive: SK-MEL-2 melanoma 53.7% | EKVX NSCLC 38.2% | SN12C renal 25.9% | UO-31 renal 33.4% | TK-10 renal 45.3% | ACHN renal 15.9% | CCRF-CEM leukemia 48.3% | MOLT-4 leukemia 46.5% | RPMI-8226 leukemia 42.8% | OVCAR-8 ovarian 41.4% | OVCAR-5 ovarian 70.2% | OVCAR-4 ovarian 60.9% | SK-OV-3 ovarian 27.6% | OVCAR-3 ovarian 58.7% | HS 578T breast 37.6% | NCI/ADR-RES ovarian 49.4%

COc1cc(C2=Nc3c(N)nc(N)nc3NC(c3cccc(Nc4ccnc5cc(C(F)(F)F)ccc45)c3)C2)cc(OC)c1OC (stereo unspecified)
inactive: SK-MEL-2 melanoma 88% | EKVX NSCLC 66% | SN12C renal 73% | UO-31 renal 51.8% | TK-10 renal 108% | ACHN renal 96.8% | CAKI-1 renal 58.6% | A498 renal 79.8% | CCRF-CEM leukemia 51.7% | MOLT-4 leukemia 19.2% | RPMI-8226 leukemia 10.8% | OVCAR-8 ovarian 68.8% | OVCAR-5 ovarian 129% | OVCAR-4 ovarian 74.7% | SK-OV-3 ovarian 88.1% | IGROV1 ovarian 65.6% | OVCAR-3 ovarian 83.5% | HS 578T breast 62.7% | NCI/ADR-RES ovarian 95.3%
active: SR leukemia 0.109%

Cc1cc(=O)oc2cc(Oc3nc(-c4ccccc4)cn4c(-c5ccccc5)cnc34)ccc12
active: A498 renal 9.88%
inactive: SK-MEL-2 melanoma 51.9% | EKVX NSCLC 66.8% | SN12C renal 67.6% | UO-31 renal 40.8% | TK-10 renal 80.5% | ACHN renal 48.6% | CAKI-1 renal 85.2% | CCRF-CEM leukemia 77.6% | MOLT-4 leukemia 58.5% | SR leukemia 54.5% | RPMI-8226 leukemia 51% | OVCAR-8 ovarian 61.6% | OVCAR-5 ovarian 105% | OVCAR-4 ovarian 60.7% | SK-OV-3 ovarian 63.1% | IGROV1 ovarian 83.7% | OVCAR-3 ovarian 76.6% | HS 578T breast 58.6% | NCI/ADR-RES ovarian 45.4%

Clc1ccc(C2=Nn3c(nnc3-c3cc(Cl)cc(Cl)c3Cl)SC2)cc1
inactive: SK-MEL-2 melanoma 80.3% | EKVX NSCLC 70.6% | SN12C renal 88.4% | UO-31 renal 51.6% | TK-10 renal 87.4% | ACHN renal 58.2% | CAKI-1 renal 78.7% | A498 renal 55.9% | CCRF-CEM leukemia 36.1% | MOLT-4 leukemia 26.7% | RPMI-8226 leukemia 42.8% | OVCAR-8 ovarian 71.8% | OVCAR-5 ovarian 19.3% | OVCAR-4 ovarian 74.9% | SK-OV-3 ovarian 50.4% | HS 578T breast 20.9%
active: SR leukemia 2.55% | OVCAR-3 ovarian 8.59% | NCI/ADR-RES ovarian 5.52%

Cn1cc(-c2csc(-c3cn(C)c4ccc(F)cc34)n2)c2cnccc21
inactive: SK-MEL-2 melanoma 88.9% | A498 renal 78.3% | OVCAR-5 ovarian 25.6% | OVCAR-4 ovarian 11.3% | SK-OV-3 ovarian 107% | NCI/ADR-RES ovarian 24.7%
active: EKVX NSCLC -13.1% | SN12C renal -29.9% | UO-31 renal -69.7% | TK-10 renal -20.2% | ACHN renal -89.6% | CAKI-1 renal -43.9% | CCRF-CEM leukemia -11.6% | MOLT-4 leukemia -36.1% | SR leukemia -21.5% | RPMI-8226 leukemia -38.4% | OVCAR-8 ovarian 5.3% | IGROV1 ovarian -24.7% | OVCAR-3 ovarian -57.4% | HS 578T breast -34.2%

Cc1ccc(C2=Nc3c(N)nc(N)nc3NC(c3cccc(Nc4ccnc5cc(C(F)(F)F)ccc45)c3)C2)cc1 (stereo unspecified)
inactive: EKVX NSCLC 38.1% | SN12C renal 39.2% | UO-31 renal 39.6% | TK-10 renal 66% | ACHN renal 39.1% | CAKI-1 renal 29% | A498 renal 58.4% | OVCAR-8 ovarian 36.2% | OVCAR-5 ovarian 105% | OVCAR-4 ovarian 58.2% | SK-OV-3 ovarian 31.4% | IGROV1 ovarian 36.1% | OVCAR-3 ovarian 12.6% | HS 578T breast 26.3% | NCI/ADR-RES ovarian 30.1%
active: SK-MEL-2 melanoma -8.24% | CCRF-CEM leukemia 3.36% | MOLT-4 leukemia 1.92% | SR leukemia -8.2% | RPMI-8226 leukemia -19.2%

CCCCCCCCNC(=O)[C@@H](N)CSCOC(C)=O
inactive: SK-MEL-2 melanoma 89.1% | EKVX NSCLC 111% | SN12C renal 91.7% | UO-31 renal 94.9% | TK-10 renal 105% | ACHN renal 100% | CAKI-1 renal 107% | A498 renal 63% | CCRF-CEM leukemia 45.7% | MOLT-4 leukemia 90.4% | SR leukemia 100% | RPMI-8226 leukemia 87.9% | OVCAR-8 ovarian 85.5% | OVCAR-5 ovarian 103% | OVCAR-4 ovarian 112% | SK-OV-3 ovarian 95.3% | IGROV1 ovarian 103% | OVCAR-3 ovarian 97.4% | HS 578T breast 93.4% | NCI/ADR-RES ovarian 82.7%

COc1ccc(Nc2nccc(Nc3ccc4[nH]ncc4c3)n2)cc1
inactive: SK-MEL-2 melanoma 29.8% | EKVX NSCLC 50.9% | SN12C renal 43.4% | UO-31 renal 15.9% | TK-10 renal 19.3% | ACHN renal 29.2% | CAKI-1 renal 38.3% | A498 renal 36.5% | OVCAR-5 ovarian 52.1% | OVCAR-4 ovarian 33.3% | SK-OV-3 ovarian 52.1% | IGROV1 ovarian 50.6% | OVCAR-3 ovarian 48.9% | HS 578T breast 46.7% | NCI/ADR-RES ovarian 17.7%
active: CCRF-CEM leukemia -1.69% | MOLT-4 leukemia 1.45% | SR leukemia 4.38% | RPMI-8226 leukemia 2.72% | OVCAR-8 ovarian 9.36%

CN1C(=O)N(C)C2C1NN=c1s/c(=C\c3ccc(F)cc3)c(=O)n12 (stereo unspecified)
active: A498 renal 9.72% | OVCAR-3 ovarian 7.29%
inactive: SK-MEL-2 melanoma 48.6% | EKVX NSCLC 63.8% | SN12C renal 36.3% | UO-31 renal 39.8% | TK-10 renal 65.1% | ACHN renal 39.2% | CAKI-1 renal 29.1% | CCRF-CEM leukemia 18.1% | MOLT-4 leukemia 23.2% | SR leukemia 26.8% | RPMI-8226 leukemia 66.5% | OVCAR-8 ovarian 29.5% | OVCAR-5 ovarian 48.6% | OVCAR-4 ovarian 28.6% | SK-OV-3 ovarian 33.1% | HS 578T breast 14.8% | NCI/ADR-RES ovarian 10.3%

COc1cc2cc(Oc3ccc(NC(=O)Nc4ccc(F)c(C(F)(F)F)c4)cc3)c(C)nc2cc1OCCN1CCCCC1
inactive: SK-MEL-2 melanoma 102% | EKVX NSCLC 57.6% | SN12C renal 91.7% | UO-31 renal 75.3% | TK-10 renal 118% | ACHN renal 84.1% | A498 renal 84.7% | OVCAR-5 ovarian 127% | SK-OV-3 ovarian 115% | IGROV1 ovarian 34.7% | HS 578T breast 102% | NCI/ADR-RES ovarian 74.7%
active: CAKI-1 renal -85% | CCRF-CEM leukemia 2.51% | MOLT-4 leukemia -14.5% | SR leukemia -46.1% | RPMI-8226 leukemia -25.8% | OVCAR-8 ovarian -55.5% | OVCAR-4 ovarian 0.714% | OVCAR-3 ovarian -92.5%

O=[N+]([O-])c1ccc(N/N=C\c2cc(Cl)ccc2O)nc1
active: UO-31 renal 8.96% | CAKI-1 renal -14.1%
inactive: SK-MEL-2 melanoma 44.3% | EKVX NSCLC 31% | SN12C renal 39.3% | TK-10 renal 107% | ACHN renal 17.6% | A498 renal 106% | CCRF-CEM leukemia 19.1% | MOLT-4 leukemia 13.8% | SR leukemia 10.6% | RPMI-8226 leukemia 40.8% | OVCAR-8 ovarian 32.9% | OVCAR-5 ovarian 88.8% | OVCAR-4 ovarian 36.1% | SK-OV-3 ovarian 46.6% | IGROV1 ovarian 30.4% | OVCAR-3 ovarian 48.5% | HS 578T breast 64.2% | NCI/ADR-RES ovarian 17.4%

COc1ccc(-c2nc(SCCC(C)C)nc(N/N=C(/C)c3ccc(N)cc3)c2C#N)cc1
inactive: SK-MEL-2 melanoma 109% | EKVX NSCLC 93.4% | SN12C renal 75.1% | UO-31 renal 69.3% | TK-10 renal 104% | ACHN renal 92.9% | CAKI-1 renal 81.8% | A498 renal 90.9% | CCRF-CEM leukemia 95.8% | MOLT-4 leukemia 95.4% | SR leukemia 90.2% | RPMI-8226 leukemia 93.3% | OVCAR-8 ovarian 92.7% | OVCAR-5 ovarian 93.7% | OVCAR-4 ovarian 101% | SK-OV-3 ovarian 89% | OVCAR-3 ovarian 99.2% | HS 578T breast 92.4% | NCI/ADR-RES ovarian 93.6%
